Results on 33 molecules are retold here after PubChem BioAssay (NCATS).

For test [1], the target named is Ubiquitin carboxyl-terminal hydrolase 1 (Homo sapiens) (UniProt O94782). The test is described as follows: Inhibitors of USP1/UAF1: Pilot qHTS (AID 504865).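 Further: rhodamine fluorescence freed from ubiquitin-rhodamine substrate followed over time; top concentration of the series differs between compounds; nearly all actives have a fitted effect of over 35% in size.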 In short, it runs like this: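 USP1/UAF1 complex at 1 nM preincubated 15 min at room temperature with compound, then Ub-Rho substrate added at 150 nM final. Fluorescence (480/540 nm) read kinetically in 50 mM HEPES pH 7.8, 0.5 mM EDTA, 1 mM TCEP, 0.1 mg/ml BSA, 0.01% Tween-20.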
Sequence of Ubiquitin carboxyl-terminal hydrolase 1 (Homo sapiens) (O94782 whole entry, looked up): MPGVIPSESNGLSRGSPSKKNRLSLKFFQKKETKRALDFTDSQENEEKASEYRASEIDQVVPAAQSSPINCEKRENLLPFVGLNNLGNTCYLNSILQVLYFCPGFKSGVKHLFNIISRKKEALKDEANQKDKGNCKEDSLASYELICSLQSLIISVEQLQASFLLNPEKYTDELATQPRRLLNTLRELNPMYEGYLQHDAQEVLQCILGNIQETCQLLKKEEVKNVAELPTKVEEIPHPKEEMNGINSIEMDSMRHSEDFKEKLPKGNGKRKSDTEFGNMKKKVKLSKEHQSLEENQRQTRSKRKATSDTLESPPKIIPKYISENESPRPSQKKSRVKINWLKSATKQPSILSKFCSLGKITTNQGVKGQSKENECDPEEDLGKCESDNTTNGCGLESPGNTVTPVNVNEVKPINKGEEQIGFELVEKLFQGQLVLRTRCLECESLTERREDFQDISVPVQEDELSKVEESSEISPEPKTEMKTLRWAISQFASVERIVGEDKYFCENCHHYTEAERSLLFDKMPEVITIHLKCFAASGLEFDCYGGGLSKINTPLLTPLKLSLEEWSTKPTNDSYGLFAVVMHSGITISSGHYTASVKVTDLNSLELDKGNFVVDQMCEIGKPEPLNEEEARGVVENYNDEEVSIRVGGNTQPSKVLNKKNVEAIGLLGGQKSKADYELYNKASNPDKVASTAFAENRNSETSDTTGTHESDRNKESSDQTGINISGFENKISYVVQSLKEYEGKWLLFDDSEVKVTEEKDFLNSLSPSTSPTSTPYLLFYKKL
Background: Quantitative high-throughput screening tests each substance at several concentrations.

Test [2] deals with Estrogen receptor (Homo sapiens) (UniProt P03372). Put plainly: qHTS assay for small molecule antagonists of estrogen receptor alpha signaling (AID 588513; active means well fitted curve in the direction sought with a large enough effect in the signal ratio, with a control signal flat, not every such curve was filed as active; the % refers to the signal ratio). In short, it runs like this: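 ER-alpha-UAS-bla GripTite HEK 293 cells in 2% charcoal/dextran-treated FBS medium; compounds titrated (1:2, duplicate), then stimulated with 0.5 nM 17-beta-estradiol for 18 h at 37C. CCF4 beta-lactamase fluorescence; Hill-fit IC50 and efficacy.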
Sequence of Estrogen receptor (Homo sapiens) (P03372 whole entry, looked up): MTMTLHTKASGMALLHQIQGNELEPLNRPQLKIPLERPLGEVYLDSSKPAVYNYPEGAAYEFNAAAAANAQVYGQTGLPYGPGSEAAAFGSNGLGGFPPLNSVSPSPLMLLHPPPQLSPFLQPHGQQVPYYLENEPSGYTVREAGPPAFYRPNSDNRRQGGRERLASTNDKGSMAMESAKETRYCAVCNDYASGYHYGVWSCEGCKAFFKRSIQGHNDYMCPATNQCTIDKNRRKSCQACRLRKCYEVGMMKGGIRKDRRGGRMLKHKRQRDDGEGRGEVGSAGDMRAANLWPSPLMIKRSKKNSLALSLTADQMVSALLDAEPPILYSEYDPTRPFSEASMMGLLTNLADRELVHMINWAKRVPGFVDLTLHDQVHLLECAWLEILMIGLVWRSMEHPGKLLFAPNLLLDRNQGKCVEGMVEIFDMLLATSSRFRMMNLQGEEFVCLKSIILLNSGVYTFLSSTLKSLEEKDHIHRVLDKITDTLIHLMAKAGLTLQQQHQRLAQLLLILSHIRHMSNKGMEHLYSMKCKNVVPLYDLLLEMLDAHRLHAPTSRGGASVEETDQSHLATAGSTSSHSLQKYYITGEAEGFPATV

The target is the same in test [3]. Put plainly: qHTS assay for small molecule agonists of estrogen receptor alpha signaling (AID 588514; calls by dose curve; further: nearly all actives have a fitted effect of over 70% in size). Put shortly:
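Fluorescence from CCF4 cleavage reports ER-alpha-driven beta-lactamase expression in HEK 293 cells treated 18 hrs at 37 C. Data normalized to 17-beta-estradiol (20 nM) and DMSO, fitted to Hill equation.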

For test [4], the target named is Bile acid receptor (Homo sapiens) (UniProt Q96RI1). The test is described as follows: qHTS assay for small molecule antagonists of farnesoid X receptor signaling (AID 588526; calls by dose curve). Put shortly:
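Antagonist mode: titrated compounds tested against chenodeoxycholic acid stimulation (normalized to 50 uM CDCA and DMSO) in GeneBLAzer HEK293T cells for 16 h. Beta-lactamase read by CCF4 fluorescence; IC50 from Hill fits.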

Test [5] in a line: qHTS assay for small molecule antagonists of peroxisome proliferator-activated receptor delta signaling (AID 588535).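 Further: cells co-treated with a PPAR-delta agonist as stimulator during compound exposure.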 Conditions: HEK293T PPARd-UAS-bla, beta-lactamase FRET ratio, 18 h; 460 nm channel. Put shortly: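 Beta-lactamase reporter read-out (405 nm excitation, 460/530 nm emission) after CCF4 loading for 2 hrs at RT. HEK293T PPAR-delta-UAS-bla cells, 2% charcoal/dextran FBS, compounds for 18 hrs at 37 C. Hill fit gave IC50 and efficacy.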

Test [6] has as its target Glucocorticoid receptor (Homo sapiens) (UniProt P04150). The test is described as follows: qHTS assay for small molecule antagonists of glucocorticoid receptor signaling (AID 588533; active means well fitted inhibition curve with a large enough effect in the signal ratio, with a control signal flat, not every such curve was filed as active; the % refers to the signal ratio;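 further: cells stimulated with 2 nM dexamethasone as agonist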; further: potency means the concentration at half of the fitted maximal effect). In short, it runs like this:
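Antagonist-mode qHTS: compound titrations added to GRE-bla HeLa cells, then dexamethasone 2 nM final; 18 h, 37 C. CCF4 FRET fluorescence normalized to dexamethasone and DMSO; IC50 from Hill fit.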

Test [7] has as its target Androgen receptor (Homo sapiens) (UniProt P10275). Put plainly: qHTS assay for small molecule antagonists of androgen receptor signaling (AID 588516; active means well fitted curve in the direction sought with a large enough effect in the signal ratio, with a control signal flat, not every such curve was filed as active; the % refers to the signal ratio). In short, it runs like this: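 AR-UAS-bla GripTite HEK 293 cells (2000/well) treated with compound titrations plus 10 nM R1881 for 16 h at 37C. Beta-lactamase read by CCF4 FRET (460/530 nm); IC50 from Hill fits, normalized to R1881 and DMSO control wells.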

Test [8] has the same target. Put plainly: qHTS assay for small molecule agonists of androgen receptor signaling (AID 588515; active means well fitted curve in the direction sought with a large enough effect in the signal ratio, with a control signal flat; the % refers to the signal ratio). The note with it: AR-UAS-bla HEK293, beta-lactamase ratio, agonist 16 h; stronger effect = higher value. Put shortly: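 Stimulation of an AR-responsive β-lactamase reporter in GripTite HEK293 cells was measured after 16 h compound exposure at 37 °C, via CCF4 fluorescence after 2 h RT. EC50 from Hill fits, normalized to R1881 at 30 nM.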

The target of test [9] is DNA dC->dU-editing enzyme APOBEC-3G (Homo sapiens) (UniProt Q9HC16). The test is described as follows: qHTS for inhibitors of Vif-A3G interactions: Validation (AID 588379). In short, it runs like this: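 Yellow fluorescence (Ex 488, Em 500-530) of Vif-coexpressing HeLa A3G-eYFP cells, scanned by Acumen cytometer, reports blocked A3G degradation. Cells plated at 700/well overnight at 37 deg C before compound addition, then a further overnight compound incubation at 37 deg C.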
Sequence of DNA dC->dU-editing enzyme APOBEC-3G (Homo sapiens) (Q9HC16 whole entry, looked up): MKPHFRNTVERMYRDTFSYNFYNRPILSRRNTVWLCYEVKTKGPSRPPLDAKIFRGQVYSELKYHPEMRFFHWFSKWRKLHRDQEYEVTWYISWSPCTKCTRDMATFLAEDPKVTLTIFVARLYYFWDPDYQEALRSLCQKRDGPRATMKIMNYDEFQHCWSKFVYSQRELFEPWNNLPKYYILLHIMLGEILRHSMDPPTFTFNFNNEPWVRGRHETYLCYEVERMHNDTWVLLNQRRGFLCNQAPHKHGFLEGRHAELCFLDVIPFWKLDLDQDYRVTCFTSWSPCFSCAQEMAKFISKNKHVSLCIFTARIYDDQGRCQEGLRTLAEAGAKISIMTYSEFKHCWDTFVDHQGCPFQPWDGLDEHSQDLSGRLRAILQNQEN

Several values for one entry are separate records, joined by “and”; a condition that tells them apart may be missing. Equal entries are not always repeated. Records with an inconclusive call do not appear. Entries that show only a call come without a potency. Activity calls are given as the source filed them. Unless noted, the call rests on the fitted dose curve; in most records, active means well fitted inhibition curve with a large enough effect; inconclusive means small, poorly fitted or top-dose-only effect; inactive means flat fitted curve, though single readings scatter.

Sequence of Glucocorticoid receptor (Homo sapiens) (P04150 whole entry, looked up): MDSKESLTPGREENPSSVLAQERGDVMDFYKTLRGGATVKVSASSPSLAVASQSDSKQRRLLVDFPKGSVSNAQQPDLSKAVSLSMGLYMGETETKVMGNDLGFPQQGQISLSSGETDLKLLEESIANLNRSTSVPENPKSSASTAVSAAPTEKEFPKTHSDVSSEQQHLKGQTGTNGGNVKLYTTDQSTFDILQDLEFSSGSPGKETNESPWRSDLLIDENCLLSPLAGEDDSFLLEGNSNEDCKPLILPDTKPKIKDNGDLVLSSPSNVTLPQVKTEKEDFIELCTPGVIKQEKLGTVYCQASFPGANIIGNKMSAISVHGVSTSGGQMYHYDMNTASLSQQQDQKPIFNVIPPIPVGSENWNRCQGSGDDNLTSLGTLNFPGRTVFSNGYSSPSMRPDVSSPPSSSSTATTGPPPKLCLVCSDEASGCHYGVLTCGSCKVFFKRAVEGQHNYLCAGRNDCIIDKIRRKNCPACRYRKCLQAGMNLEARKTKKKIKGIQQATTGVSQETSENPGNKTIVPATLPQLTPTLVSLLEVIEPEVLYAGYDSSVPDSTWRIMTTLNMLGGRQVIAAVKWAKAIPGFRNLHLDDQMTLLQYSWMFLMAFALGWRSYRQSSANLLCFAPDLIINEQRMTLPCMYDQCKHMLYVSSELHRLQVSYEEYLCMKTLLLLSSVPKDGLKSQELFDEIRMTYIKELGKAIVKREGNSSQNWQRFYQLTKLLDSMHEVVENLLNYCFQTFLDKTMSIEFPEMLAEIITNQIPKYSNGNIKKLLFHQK
Sequence of Bile acid receptor (Homo sapiens) (Q96RI1 whole entry, looked up): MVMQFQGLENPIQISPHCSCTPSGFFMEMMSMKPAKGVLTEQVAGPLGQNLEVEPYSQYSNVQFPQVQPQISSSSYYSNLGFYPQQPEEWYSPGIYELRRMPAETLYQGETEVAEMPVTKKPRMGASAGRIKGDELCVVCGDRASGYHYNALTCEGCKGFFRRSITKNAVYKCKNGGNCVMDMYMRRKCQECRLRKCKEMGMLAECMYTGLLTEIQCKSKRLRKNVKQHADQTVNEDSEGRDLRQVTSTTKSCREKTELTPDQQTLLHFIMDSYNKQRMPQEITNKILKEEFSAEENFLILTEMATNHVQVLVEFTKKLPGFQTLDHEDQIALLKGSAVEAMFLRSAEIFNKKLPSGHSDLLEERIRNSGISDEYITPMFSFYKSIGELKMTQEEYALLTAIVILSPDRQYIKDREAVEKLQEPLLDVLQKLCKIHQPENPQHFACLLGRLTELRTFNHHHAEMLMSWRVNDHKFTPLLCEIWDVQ
Sequence of Androgen receptor (Homo sapiens) (P10275 whole entry, looked up): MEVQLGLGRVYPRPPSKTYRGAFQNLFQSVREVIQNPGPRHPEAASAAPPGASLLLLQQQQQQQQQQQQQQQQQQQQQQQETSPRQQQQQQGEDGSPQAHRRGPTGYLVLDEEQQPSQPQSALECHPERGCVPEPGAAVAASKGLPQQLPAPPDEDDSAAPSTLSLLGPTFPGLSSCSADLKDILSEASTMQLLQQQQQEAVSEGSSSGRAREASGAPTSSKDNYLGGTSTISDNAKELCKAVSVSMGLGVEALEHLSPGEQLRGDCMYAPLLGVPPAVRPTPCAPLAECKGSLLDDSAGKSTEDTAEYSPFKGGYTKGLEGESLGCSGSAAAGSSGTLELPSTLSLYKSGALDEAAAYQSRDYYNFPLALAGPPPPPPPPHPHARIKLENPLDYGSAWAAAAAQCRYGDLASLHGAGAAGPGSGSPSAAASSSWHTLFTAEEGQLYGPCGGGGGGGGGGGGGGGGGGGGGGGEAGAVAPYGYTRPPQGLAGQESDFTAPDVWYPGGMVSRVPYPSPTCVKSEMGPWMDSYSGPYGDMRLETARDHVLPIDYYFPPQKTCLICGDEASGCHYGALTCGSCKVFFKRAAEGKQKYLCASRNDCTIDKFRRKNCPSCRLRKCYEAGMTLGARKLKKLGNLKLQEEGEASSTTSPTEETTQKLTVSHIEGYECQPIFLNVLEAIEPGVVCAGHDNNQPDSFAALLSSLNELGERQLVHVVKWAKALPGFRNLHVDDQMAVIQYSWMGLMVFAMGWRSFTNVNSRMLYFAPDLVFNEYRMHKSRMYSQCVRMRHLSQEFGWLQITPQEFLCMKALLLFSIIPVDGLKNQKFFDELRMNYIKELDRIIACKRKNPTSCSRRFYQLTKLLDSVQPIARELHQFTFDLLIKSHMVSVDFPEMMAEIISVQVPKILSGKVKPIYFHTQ

For the molecule `O=C(O)COc1ccc(CCNS(=O)(=O)c2ccccc2)s1`, the Potency result in test [1] is “inactive”.

Take `CC(CN(C)C)CN1c2ccccc2Sc2ccc(C(F)(F)F)cc21` (centres undefined): the Potency result in test [1] is “inactive”.

Take `CCN(CC)C(=S)S`: in test [1], the Potency result was “inactive”.

As to `CC1=C(/C=C/C(C)=C/C=C/C(C)=C/C(=O)Oc2c(C)c(C)c3c(c2C)CC[C@@](C)(CCC[C@H](C)CCC[C@H](C)CCCC(C)C)O3)C(C)(C)CCC1`, in test [1], the Potency entry was “inactive”.

With `C=Cc1ccc(S(=O)(=O)O)cc1`, the Potency entry in [1] is “inactive”.

As to `COc1cc(S(C)=O)ccc1-c1nc2ncccc2[nH]1` (centres undefined), the Potency entry in test [1] was “inactive”.

Turning to `N=C(N)n1cccn1`, the Potency result in test [1] is “inactive”.

Take `CCCCC(CC)COS(=O)(=O)O` (centres undefined): the Potency entry in test [1], in test [2] and in [3] was “inactive” in each case. Besides, in test [4], the call was inactive. For the same molecule, in test [5], the max response was -7.66%.

Regarding `Nc1ncnc2c1ncn2CCOCP(=O)(O)O`, the Potency result in test [1] is “inactive”.

As to `CN1CCCC(CN2c3ccccc3Sc3ccccc32)C1` (centres undefined), the Potency entry in test [1] is “inactive”.

Consider `C=CC[N+]1([C@H]2C[C@H]3[C@@H]4CC[C@H]5C[C@H](O)[C@@H](N6CCOCC6)C[C@]5(C)[C@H]4CC[C@]3(C)[C@H]2OC(C)=O)CCCC1`, for which, in [1], the Potency result is “inactive”.

Turning to `C[C@H](CCC(=O)O)[C@H]1CC[C@H]2[C@@H]3CC[C@@H]4C[C@H](O)CC[C@]4(C)[C@H]3C[C@H](O)[C@]12C`, the Potency entry in test [1], in test [2] and in test [3] was “inactive” in each case. In addition, in test [4], the molecule was called inactive.

Take `Cn1c(O)c(N=NC(N)=S)c2ccccc21`: the Potency result in test [1] was “inactive”.

In the case of `CC(C)Cc1ccc([C@@H](C)C(=O)NS(C)(=O)=O)cc1`, in [1], the Potency entry was “inactive”.

For the molecule `CC(=O)Nc1c(I)c(C(=O)O)c(I)c(N(C)C(C)=O)c1I`, the Potency result in test [1] is “inactive”.

As to `NCCO/C=C/[C@H](N)C(=O)O`, the Potency result in test [1], in test [2], in test [3] and in [6] was “inactive” each time. For the same molecule, in test [4], the molecule was classed as inactive. Besides, in test [5], the max response is -3.12%.

Take `CCC(C)[C@@H](N)C(=O)O` (some centres undefined): in [1], the Potency result was “inactive”.

Take `CC[C@H]1OC(=O)[C@H](C)[C@@H](O[C@H]2C[C@@](C)(OC)[C@@H](O)[C@H](C)O2)[C@H](C)[C@@H](O[C@@H]2O[C@H](C)C[C@H](N(C)C)[C@H]2O)[C@](C)(O)C[C@@H](C)CN(C)[C@H](C)[C@@H](O)[C@]1(C)O`: the Potency entry in test [1], in [2] and in [3] was “inactive” in each case.

Take `CCCCCCCCCCCCOCCCN`: in [1], the Potency entry was “inactive”.

`O=C1CCC(=O)N1CO`: in test [1], the Potency result was “inactive”.

Consider `CCCCCCCCCCCCCCCCCC[N+](C)(C)CCC[Si](OC)(OC)OC`, for which, in [1], the Potency result was “inactive”.

With `OCCOCCOCCO`, the Potency entry in [1], in [2], in test [3] and in test [6] was “inactive” throughout. Moreover, the outcome in [7] was inactive.

As to `COC(=O)CCC[N+](C)(C)C`, in [1], the Potency result was “inactive”.

With `S=C=Nc1ccc(N=C=S)cc1`, the Potency result in test [1] was “inactive”.

On to `CCOC(=O)Cc1ccc(-c2ccccc2)cc1`, for which, in test [1], the Potency entry is “inactive”.

For `CCOC(=O)[C@@H](N)CS`, the Potency entry in [1] was “inactive”.

Consider `OCC(O)CO`, for which the Potency result in [1], in [2], in [3] and in test [6] was “inactive” in each case. The molecule was classed as inactive in [4]. The max response in test [5] was -8.63%.

As for `CC(C)(C)CC(C)(C)c1ccc(OCCO)cc1`, the Potency entry in [1], in test [2] and in test [3] was “inactive” throughout. The activation in test [8] is -21% (inactive).

Turning to `NC(N)=O`, the Potency entry in test [1], in [2] and in test [3] was “inactive” in each case.

Turning to `O=C(O)C1=C(CSc2nnnn2CS(=O)(=O)O)CS[C@@H]2[C@H](NC(=O)[C@H](O)c3ccccc3)C(=O)N12`, the Potency entry in test [1] is “inactive”.

As for `C[C@H]1O[C@@H](O[C@H]2[C@@H](O)C[C@H](O[C@H]3[C@@H](O)C[C@H](O[C@H]4CC[C@@]5(C)[C@H](CC[C@@H]6[C@@H]5C[C@@H](O)[C@]5(C)[C@@H](C7=CC(=O)OC7)CC[C@]65O)C4)O[C@@H]3C)O[C@@H]2C)C[C@H](O)[C@@H]1O`, in test [1], the Potency result was “inactive”. The call in [9] was inactive. Moreover, the Potency in [6] was 1 µM (active) and 562 nM (active).

Consider `NCC(O)CC(=O)O` (centres undefined), for which the Potency entry in test [1] was “inactive”.

Regarding `N[C@H](CC(=O)O)C(=O)O`, the Potency entry in test [1] is “inactive”. In addition, the molecule was classed as inactive in test [9].
